Bioassay records as filed in PubChem.
The list is not random: actives were taken first. Their share in the collection is about 3.6%.
BoNT-A LC inh2 = BoNT A light chain protease inhibition | multiplex microsphere protease substrate cleavage, flow cytometry | inhibition, % at 10 µM | hit rate 0.17% among 360,000; note: plate controls were buffer without enzyme for full effect and enzyme alone for no effect
MazF activator = activators of E. coli MazEF toxin-antitoxin RNase | hit rate 0.32% among 350,000 | FAM/BHQ RNA-DNA oligo cleavage fluorescence, 5 h | P0AE70 | AID 504720 | activation, % at 20 µM; in the data active = activation above about 50%
BoNT-F LC inh = blocks Botulinum neurotoxin F light chain protease; hit rate 0.22% among 360,000; Multiplex microsphere protease cleavage assay, flow cytometry; inhibition, % at 10 µM; AID 588497; in the data active = inhibition above about 35%, passing the limit was not always enough; inconclusive = no clear call, values can overlap the other calls; note: plate controls were buffer without enzyme for full effect and enzyme alone for no effect
Anthrax LF inh2 = inhibitors of Bacillus anthracis lethal factor protease | P15917 | multiplex microsphere protease cleavage assay, LF | inhibition, % at 10 µM | hit rate 0.12% among 360,000 | AID 588501; note: plate controls were buffer without enzyme for full effect and enzyme alone for no effect
Target sequence (P15917 whole entry, looked up): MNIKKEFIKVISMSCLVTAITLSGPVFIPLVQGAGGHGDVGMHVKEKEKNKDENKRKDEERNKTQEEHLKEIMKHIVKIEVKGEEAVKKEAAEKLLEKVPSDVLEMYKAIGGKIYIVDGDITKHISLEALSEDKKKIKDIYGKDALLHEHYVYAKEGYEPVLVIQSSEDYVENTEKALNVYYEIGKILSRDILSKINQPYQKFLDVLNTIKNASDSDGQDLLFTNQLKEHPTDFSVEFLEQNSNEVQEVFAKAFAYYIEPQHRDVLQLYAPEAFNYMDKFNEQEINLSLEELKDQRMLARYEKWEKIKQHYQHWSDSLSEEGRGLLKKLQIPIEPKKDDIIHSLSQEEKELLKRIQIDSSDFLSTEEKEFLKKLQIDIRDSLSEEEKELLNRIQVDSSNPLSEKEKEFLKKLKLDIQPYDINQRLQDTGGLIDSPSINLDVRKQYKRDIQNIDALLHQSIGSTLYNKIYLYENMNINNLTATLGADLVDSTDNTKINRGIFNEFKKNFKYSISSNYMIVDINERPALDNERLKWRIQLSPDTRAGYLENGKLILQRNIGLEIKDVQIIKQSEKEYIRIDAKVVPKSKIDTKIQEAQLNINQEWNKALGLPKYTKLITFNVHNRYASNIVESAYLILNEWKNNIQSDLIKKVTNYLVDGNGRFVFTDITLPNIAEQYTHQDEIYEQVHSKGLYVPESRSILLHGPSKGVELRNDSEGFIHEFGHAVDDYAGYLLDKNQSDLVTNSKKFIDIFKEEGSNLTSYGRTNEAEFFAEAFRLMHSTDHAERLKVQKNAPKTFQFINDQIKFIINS
Bead autofluor = compound fluorescence in toxin protease inhibitor counterscreen; compound autofluorescence counterscreen, microsphere flow cytometry; hits give high values; fluorescence intensity (no concentration beside the values); hit rate 3.1% among 360,000; AID 624483; in the data active = fluorescence intensity above about 16000; inconclusive = no clear call, values can overlap the other calls
Starred values were filed as active, the others as inactive; ! = not confirmed by another sample. Cut-off read from the data, not from the text of the source, unless noted: active = inhibition above about 30%; inconclusive = no clear call, values can overlap the other calls; inactive = below that.

How did CC1=C(C#N)C(C)(C)C(C#N)=C(C)N1 do in these assays?
BoNT-A LC inh2: 0; MazF activator: 7; BoNT-F LC inh: -1; Anthrax LF inh2: -2; Bead autofluor: 3638

Results for COc1ccc(-c2nc(C#N)c(N3CCCCC3)o2)cc1 ?
BoNT-A LC inh2: 1; MazF activator: 0; BoNT-F LC inh: 1; Anthrax LF inh2: 8; Bead autofluor: 3499

How did CCOc1ccccc1NC(=O)Nc1c(C)n(-c2ccccc2)c(=O)n1C do in these assays?
BoNT-A LC inh2: 3; MazF activator: -4; BoNT-F LC inh: 2; Anthrax LF inh2: -5; Bead autofluor: 20830*

What do the screens show for `CCOC(=O)c1ccc(N2C(=O)CC(Sc3ncccn3)C2=O)cc1` (centres undefined)?
BoNT-A LC inh2: 1; MazF activator: 9; BoNT-F LC inh: inconclusive; Anthrax LF inh2: -4; Bead autofluor: 3427

How did O=C(c1sc2ccccc2c1Cl)N(Cc1ccccc1)C1CCS(=O)(=O)C1 (centres undefined) do in these assays?
MazF activator: 3

What do the screens show for `COc1ccc(N2CCN(C(CNS(=O)(=O)c3ccccc3)c3ccccc3)CC2)cc1` (centres undefined)?
BoNT-A LC inh2: 1; MazF activator: 7; BoNT-F LC inh: -10; Anthrax LF inh2: -3; Bead autofluor: 5509

What do the screens show for `CC(=O)c1ccc(NS(=O)(=O)c2ccccc2)cc1`?
BoNT-A LC inh2: -2; MazF activator: -8; BoNT-F LC inh: -1; Anthrax LF inh2: 3; Bead autofluor: 21657*

What do the screens show for `Cc1ccc(-n2nc3c4c(cccc4c2=O)-c2ccccc2-3)cc1`?
BoNT-A LC inh2: 8; MazF activator: 6; BoNT-F LC inh: 9; Anthrax LF inh2: 1; Bead autofluor: 19852*

How did Cc1ccc(CNC(=O)c2sc3nc4c(c(C(F)(F)F)c3c2N)CCC4)cc1 do in these assays?
BoNT-A LC inh2: inconclusive; MazF activator: -22; BoNT-F LC inh: -1; Anthrax LF inh2: 1; Bead autofluor: 24632*

How did Cc1ccc(N2C(=O)N(CC(=O)Nc3ccc([N+](=O)[O-])cc3)C(=O)C2C)cc1 (centres undefined) do in these assays?
BoNT-A LC inh2: -3; MazF activator: 2; BoNT-F LC inh: -13; Anthrax LF inh2: -1; Bead autofluor: 6137

How did COc1ccccc1-n1c(SCC(=O)Nc2cc(C)on2)nc2c([nH]c3ccccc32)c1=O do in these assays?
BoNT-A LC inh2: -1; MazF activator: 0; BoNT-F LC inh: 3; Anthrax LF inh2: 5; Bead autofluor: 5674

How did Cc1cccc(C)c1NC(=O)COC(=O)[C@@H]1CCCN1C(=O)c1cccs1 do in these assays?
BoNT-A LC inh2: -1; MazF activator: 3; BoNT-F LC inh: -8; Anthrax LF inh2: -8; Bead autofluor: 4256

Results for CN(CC(=O)NCc1cccs1)CC(=O)Nc1ccccc1Cl ?
BoNT-A LC inh2: 0; MazF activator: 9; BoNT-F LC inh: 9; Anthrax LF inh2: 3; Bead autofluor: 4006

What do the screens show for `CCNC(=O)n1nccc1C(C)Oc1ccc(Cl)cc1` (centres undefined)?
BoNT-A LC inh2: 0; MazF activator: 2; BoNT-F LC inh: -2; Anthrax LF inh2: -2; Bead autofluor: 21790*

What do the screens show for `O=C(COC(=O)c1cncc(Br)c1)NC1CCCCCC1`?
BoNT-A LC inh2: 31*; MazF activator: 11; BoNT-F LC inh: 2; Anthrax LF inh2: 25; Bead autofluor: 4808

Results for Cc1cc(C(=O)NCc2cccnc2)no1 ?
BoNT-A LC inh2: 0; MazF activator: -1; BoNT-F LC inh: 2; Anthrax LF inh2: -3; Bead autofluor: 22225*

How did CCc1c(C)c2cc(Cl)c(O)c(CN3CCCC3)c2oc1=O do in these assays?
BoNT-A LC inh2: -2; MazF activator: -1; BoNT-F LC inh: 9; Anthrax LF inh2: -14; Bead autofluor: 3599

How did Cc1cc(C(=O)NCC(c2ccco2)N(C)C)no1 (centres undefined) do in these assays?
BoNT-A LC inh2: 2; MazF activator: 1; BoNT-F LC inh: 1; Anthrax LF inh2: -4; Bead autofluor: 19860*

Results for Cc1ccc(OCC(=O)NN2C(=O)c3ccccc3C2=O)cc1 ?
BoNT-A LC inh2: 0; MazF activator: 13; BoNT-F LC inh: -10; Anthrax LF inh2: -4; Bead autofluor: 6199

What do the screens show for `FC(F)(F)c1cc(-c2ccco2)nc(-n2nnc3ccccc32)n1`?
BoNT-A LC inh2: 2; MazF activator: 26; BoNT-F LC inh: 2; Anthrax LF inh2: -4; Bead autofluor: 15373

How did CCN1CCc2nc3sc(C(=O)N4CCc5ccccc5C4)c(N)c3cc2C1 do in these assays?
BoNT-A LC inh2: 6; MazF activator: 3; BoNT-F LC inh: -28; Anthrax LF inh2: -2; Bead autofluor: 5053

How did COc1ccc(NS(=O)(=O)c2ccc(C)c(C(=O)NCC(c3ccco3)N(C)C)c2)cc1 (centres undefined) do in these assays?
BoNT-A LC inh2: 3; MazF activator: 2; BoNT-F LC inh: -14; Anthrax LF inh2: -7; Bead autofluor: inconclusive

How did CC(C)C[C@H](NC(=O)C1CCN(S(=O)(=O)c2ccccc2)CC1)C(=O)NCc1ccncc1 do in these assays?
BoNT-A LC inh2: 1; MazF activator: -4; BoNT-F LC inh: -4; Anthrax LF inh2: 3; Bead autofluor: 5340

Results for Cc1ccc2c3c(cccc13)-c1ccccc1C2=O ?
BoNT-A LC inh2: 74*; MazF activator: -36; BoNT-F LC inh: 28; Anthrax LF inh2: 44*; Bead autofluor: 6102

How did CCN(CC)c1ccc(/C=C2\C(=O)c3ccc(C(=O)O)cc3C2=O)cc1 do in these assays?
BoNT-A LC inh2: 14; MazF activator: 52*; BoNT-F LC inh: 64*; Anthrax LF inh2: 37*; Bead autofluor: 9698

How did Cc1c(Cl)cccc1NC(=O)COc1ccc(S(=O)(=O)N2CCOCC2)cc1 do in these assays?
BoNT-A LC inh2: 0; MazF activator: -5; BoNT-F LC inh: 1; Anthrax LF inh2: -2; Bead autofluor: 16522*

How did CC1C(=O)N2CCCc3cc(NC(=O)C4CC4)cc1c32 (centres undefined) do in these assays?
BoNT-A LC inh2: -2; MazF activator: -1; BoNT-F LC inh: -5; Anthrax LF inh2: -2; Bead autofluor: 5832

How did Cc1cc2n(n1)SC(Nc1cccc3ccccc13)N2 (centres undefined) do in these assays?
BoNT-A LC inh2: 7; MazF activator: 4; BoNT-F LC inh: 9; Anthrax LF inh2: -1; Bead autofluor: 17932*

How did COc1cc(CNn2nnnc2N)cc(Br)c1OCC(=O)NC(C)(C)C do in these assays?
BoNT-A LC inh2: -1; MazF activator: 4; BoNT-F LC inh: -8; Anthrax LF inh2: 3; Bead autofluor: 5781

Results for CCCSc1nc(NCc2ccco2)c2c3c(sc2n1)COC(C)(C)C3 ?
BoNT-A LC inh2: -2; MazF activator: 7; BoNT-F LC inh: -8; Anthrax LF inh2: -5; Bead autofluor: 17467*

What do the screens show for `CCOC(=O)CSc1ncc(OC)c(Sc2ccc(Cl)cc2)n1`?
BoNT-A LC inh2: inconclusive; MazF activator: -10; BoNT-F LC inh: 0; Anthrax LF inh2: -16; Bead autofluor: 21505*

How did COc1ccc2c(C)cc(SCc3c(C)noc3C)nc2c1 do in these assays?
BoNT-A LC inh2: 4; MazF activator: -11; BoNT-F LC inh: 2; Anthrax LF inh2: -2; Bead autofluor: 22377*

How did COc1cccc(NC(=O)NCCCCc2ccccc2)c1 do in these assays?
BoNT-A LC inh2: 0; MazF activator: -14; BoNT-F LC inh: 10; Anthrax LF inh2: -3; Bead autofluor: inconclusive
